According to PubChem BioAssay AID602141 (Sanford-Burnham Center for Chemical Genomics, 2011):
Several values for one entry are separate records, joined by “and”; a condition that tells them apart may be missing. Equal entries are not always repeated. In all, about 360,000 compounds went through this assay and about 1,300 (0.36%) were called active. Only a selection was taken, and actives are over-represented in it overall. A number with no mark means an inactive call.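 Rule for the calls: active = corrected activity change at or below -50% at 5 µM; inactive = the rest.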

Test: KKLEB cell viability reduction – uHTS, fluorescence assay plates, cytotoxicity control for CF NF-kB inhibitor project, primary screen (AID 602141)
Conditions: KKLEB CF airway cells viability, ATPlite luminescence, overnight; at 5 µM; active compounds read low; cells stimulated with P. aeruginosa culture filtrate

Compound | activity change (cytotoxicity)
CC(C)CCOc1ccc(C(=O)C[N+]2(C)CCOCC2)cc1 | 1.8%
COc1ccc(S(=O)(=O)n2cnc3ccccc32)c(C)c1 | 0.5%
CC(=O)NC(c1cccc(F)c1)c1nc(-c2cccc(F)c2)cs1 (stereo not given) | -3.6%
CCCn1nnnc1NCc1ccc(OC)cc1 | 5.9%
CN(C)c1ccc(C(=S)N2CCN(C(=S)Nc3ccc(Cl)cc3)CC2)cc1 | 5.1%
O=C(Cc1ccc(Cl)c(Cl)c1)Nc1ccc(SC(F)F)cc1 | -64.7% (active)
CCCc1ccc(OCCNC(=O)c2ccccc2Br)cc1 | -6.1%
CCOc1ccc(NC(=O)COC(=O)C2CCC(=O)N2)c([N+](=O)[O-])c1 (stereo not given) | -7.5%
Cc1ccc(NC(=O)C(c2ccccc2)N2CCN(C(=O)c3ccco3)CC2)cc1 (stereo not given) | 19.2%
CCOc1ccc(-c2cc(C(=O)N/N=C/c3ccc(O)cc3)c3ccccc3n2)cc1 | -15.6%
CC(=O)c1ccc(-c2cnc3c(NC=O)cc(-c4cccc(NS(C)(=O)=O)c4)cn23)cc1 | -51.7% (active)
COc1ccc(C(C(=O)NC2CCCCC2)N(C(=O)CCl)c2ccccc2Cl)cc1 (stereo not given) | 4.1%
CCCSc1nc2sc3c(c2c(=O)n1-c1ccc(OC)cc1)CCN(C)C3 | 6.6%
CCOc1ccc(NC(=S)NC(=O)/C=C/c2ccc(OC)cc2)c([N+](=O)[O-])c1 | -50.2% (active)
O=C(Nc1nc(-c2ccncc2)cs1)C1COc2ccccc2O1 (stereo not given) | -70.7% (active)
CCOc1ccccc1NS(=O)(=O)c1cc2c3c(c1)C(C)C(=O)N3CCC2 (stereo not given) | 7.2%
O=C(Nc1nnc(-c2ccc(F)cc2)s1)c1c(F)cccc1Cl | 7.4%
O=C(CSc1nc2nccnc2c(=O)n1Cc1cccs1)Nc1ccccc1F | -10.3%
COc1cc(NC(=O)c2[nH]cnc2C(N)=O)cc(C(=O)Nc2cccc(C(F)(F)F)c2)c1 | -61.7% (active)
CC(C[N+](C)(C)C)OC(N)=O (stereo not given) | -65.7% (active)
CCN(CC(=O)Nc1ccccc1C(F)(F)F)C(=O)C1CCN(C(=O)Nc2ccccc2)CC1 | -2.1%
Cc1ccc(S(=O)(=O)N(CC(=O)Nc2cccc([N+](=O)[O-])c2)Cc2ccc(Cl)cc2)cc1 | 10.5%
Clc1ccc(-c2cc(-c3ccccn3)on2)c(Cl)c1 | -62.1% (active)
CC(C)CCn1c(=O)c2c(nc3n2CCCN3Cc2ccccc2)n(C)c1=O | -20.8%

Compound | activity change (cytotoxicity)
CC(C)N(Cc1nc(-c2ccc3c(c2)OCO3)no1)CC1CCC(=O)N1 (stereo not given) | 7.7%
CCCCN=C1C([N+](=O)[O-])=CC=C2C1=NC1(CCCCC1)N2O | -4.3%
COc1cc(SC)ccc1C(=O)Nc1nc(C)cs1 | -88.8% (active)
O=C(Nc1ccccc1Cl)/C(Cl)=C(\Cl)S(=O)c1ccccc1 (stereo not given) | -100% (active)
CC(=O)Nc1ccc(S(=O)(=O)N2CCn3cccc3C2C)cc1 (stereo not given) | -3.5%
COc1cc(NC(=O)c2cncc(-c3ccc(C#N)cc3)c2)cc(C(=O)Nc2cccc(C(F)(F)F)c2)c1 | 7.5% and 5.1%
O=C(CNC(=O)c1cc(S(=O)(=O)N2CCOCC2)ccc1N1CCCC1)Nc1ccc(F)c(F)c1 | 8%
O=C(COC(=O)c1ccccc1NC(=O)c1ccco1)Nc1ccc2c(c1)OC(F)(F)O2 | -4.2%
COC(=O)c1sc(NC(=O)c2ccc(OC)cc2OC)nc1C | -66.8% (active)
O=C(COC(=O)c1cccc(Br)c1)Nc1cccc2c1C(=O)c1ccccc1C2=O | -17.2%
Cc1ccc(CNC(=O)COc2ccc(S(=O)(=O)NC(C)C)cc2)cc1 | -0.1%
Cc1cccc(NC(=S)N2CCC(O)CC2)c1C | -5.6%
CO[C@@H]1[C@@H](OC(N)=O)[C@@H](O)C(Oc2ccc3c(O)c(NC(=O)c4ccc(O)c(CC=C(C)C)c4)c(=O)oc3c2C)OC1(C)C (stereo not given in full) | 44.1%
O=c1c2ccccc2ncn1CCCCOc1ccccc1F | 5.1%
O=C(/C(=N\O)n1cncn1)c1ccc(Br)cc1Br | -5.9%
Cc1cc(C)cc(NC(=O)N(C)Cc2ccccc2)c1 | 1.9%
NC(c1csc(NC(=O)Nc2cccc(C(F)(F)F)c2)n1)C1CCCCC1 (stereo not given) | -57.8% (active)
CCOc1ccc(S(=O)(=O)NCc2ccc3c(c2)OCO3)cc1C | -0.2%
COc1ccccc1NC(=O)C1CCN(C(=O)c2ccc(C(C)(C)C)cc2)CC1 | 3.1%
COc1ccc(C(=O)Nc2ccccc2C(=O)N/N=C/c2ccc(O)c(OC)c2)cc1 | -87.3% (active)
Cc1cnc(C(=O)Oc2cccc(Cl)c2Cl)cn1 | 14.6%
O=C(COC(=O)/C(=C/c1cccs1)c1cccs1)NCc1ccccc1Cl | 4.5%
O=C(Nc1ccc(S(=O)(=O)N2CCCCCC2)cc1)c1c(F)cccc1F | 5.1%
CSc1cccc(NC(=O)CN2C(=O)COc3ccc(S(=O)(=O)N4CCOCC4)cc32)c1 | 6.5%

Compound | activity change (cytotoxicity)
Clc1ccc(COn2c(-c3ccc(Cl)cc3Cl)nc3ncccc32)cc1 | 1.3%
CN1c2ccc(C=O)c3c(C=O)ccc(c23)N(C)C1(C)C | -67.5% (active)
CC(=O)c1cccc(-c2cnc3c(NC=O)cc(-c4ccc(N(C)C)cc4)cn23)c1 | -27.1%
Cc1ccc(C=O)c([B-](F)(F)F)c1 | 7.5%
Cc1cccc(C)c1NC1=NC(=S)N(c2ccc(N(C)C)cc2)C1(C)C | -3.7%
O=C(NCc1cccnc1)c1nc(-c2cccs2)no1 | -11.3%
COc1ccc(NC(=O)Cn2c(-c3ccc(OC)cc3)cn(-c3ccc(C)cc3)c2=O)cc1 | 12.5%
O=C(NCC1CCCO1)c1cc2c([nH]c3ccccc32)c(-c2ccc(F)cc2)n1 (stereo not given) | -5.3%
COc1cc(C(=O)N(C)Cc2cccc(OC)c2OC)ccc1OCC(=O)Nc1cccc(C(F)(F)F)c1 | 7.7%
C[C@@H]1CN([C@H](C)CO)C(=O)c2cc(NC(=O)NC3CCCCC3)ccc2O[C@H]1CN(C)S(C)(=O)=O | 2.2%
COc1ccc(CN(C(=O)c2cccs2)c2nccs2)cc1OC | 5.6%
COC(=O)c1ccc(C(=O)Nc2cc(Cl)ccc2Cl)cc1NC(=O)c1ccccc1C | -62.7% (active)
CS/C(=C\[N+](=O)[O-])Nc1ccc(C)cc1 | -4.4%
C[C@H]1CN([C@@H](C)CO)C(=O)CCCn2cc(nn2)CO[C@@H]1CN(C)S(=O)(=O)c1cccc(C#N)c1 | 4.9%
COc1ccc(CNc2nnnn2C)cc1 | 6.7%
COc1c(C=O)c(CCN(C)C(=O)c2ccc(F)cc2)cc2c1OCO2 | -9%
Cc1ccc(S(=O)(=O)N(C)C)cc1NC(=O)CN1c2cccc3cccc(c23)S1(=O)=O | -28.1%
COc1ccc(NC(=O)COC(=O)C2COc3ccccc3O2)cc1 (stereo not given) | 12.9%
O=C(CCN1C(=O)[C@@H]2Cc3ccccc3CN2C1=O)NCc1ccccc1 | -2.4%
CC(=O)NCCn1c(SCC(=O)Nc2ccc(C)cc2)nc2ccccc2c1=O | 4.4%
O=C(Nc1cc(S(=O)(=O)N2CCCCC2)ccc1Cl)C1COc2ccccc2O1 (stereo not given) | -14%
COc1ccc(S(=O)(=O)NC(CC(=O)NCc2ccccc2OC)c2ccco2)cc1 (stereo not given) | 5%
Cn1c(-c2ccco2)nc2cc3ccccc3cc21 | -57.4% (active)
O=C(NCC1CCCO1)c1ccccc1-c1nc(-c2ccccc2Cl)no1 (stereo not given) | -12.9%

Compound | activity change (cytotoxicity)
N#CCCN(C(=O)Nc1ccc(Cl)c(Cl)c1)C1CCCCC1 | 11.3%
C=CCNC(=S)NNC(=O)COc1c(Cl)cc(Cl)cc1Cl | -16.4%
CC(C)Nc1nc(NCCOc2ccccc2Cl)c2sccc2n1 | -5.6%
CC(C)C[C@H]1CN=C(Nc2ccccc2)N1CC1CCCCC1 | 3.3%
O=C(Nc1nnc(SCc2ccccc2Cl)s1)c1cccc([N+](=O)[O-])c1 | -35.3%
O=C(NC1=CC(=O)c2ccccc2C1=O)c1ccccc1 | -97.9% (active)
O=C(NCCCN1CCCCC1)C1CC(=O)N(CCc2ccccc2)C1 (stereo not given) | -3.7%
COc1ccccc1NC(=O)CSc1nnc(CNC(=O)c2ccccc2F)o1 | -0.3%
CC(=O)c1ccc(NC(=O)C(C)N(C)CC(=O)Nc2ccccc2Cl)cc1 (stereo not given) | -7%
CCOC(=O)C1CCCN(C(=O)C2CCN(c3nnc(-n4cccc4)s3)CC2)C1 (stereo not given) | -8.3%
Cc1cc(C)c2c(=O)n3c(nc2c1)C(CC(C)C)NC(=O)c1cc2ccccc2cc1-3 (stereo not given) | -9%
O=S(=O)(Nc1ccccc1N1CCOCC1)c1ccc(Cl)s1 | 1.7%
O=C(CCl)Nc1ccc(Sc2ccc(NC(=O)CCl)cc2)cc1 | -68.5% (active)
O=C1CCCN1C(=O)COc1ccc([N+](=O)[O-])cc1 | -6.8%
COc1ccc(C(=O)CCC(=O)Nc2cccnc2)c(OC)c1 | -8.9%
CC(=O)c1cc(NC(=O)c2ccccc2)c(=O)oc1/C=C/N(C)C | -6.9%
O=C(Nc1cccc([N+](=O)[O-])c1)N1CCc2ccccc2C1 | -12.4%
O=C(Nc1nnc(Cc2ccc(Cl)cc2)s1)c1cccnc1 | -6%
CCCN(CCC)C(=S)Nc1cc(C(=O)OC)ccc1C(=O)OC | -5.9%
COc1cccc(C(=O)Oc2cc(C)[nH]c(=O)c2[N+](=O)[O-])c1 | 0.5%
Cc1ccc(CC(=O)Nc2ccc(OC(F)F)c(Cl)c2)cc1C | 5.1%
CCn1cc(NC(=O)Nc2ccc(OC)c(OC)c2)c(C(N)=O)n1 | -3.5%
CCNC(=O)CC1C(=O)N(c2ccc(F)cc2)C(=O)N1CCc1sccc1C (stereo not given) | 15.4%
